Most compounds without a hit are left out; they make up all but 18% or so of the library.
TDP1 cell noCPT: qHTS for Inhibitors of human tyrosyl-DNA phosphodiesterase 1 (TDP1): qHTS in cells in absence of CPT; DT40 Tdp1-/- hTDP1 cells, no CPT, ATP luminescence, 48 h; Potency, µM (titrated, usually from 46.2 µM), inactives show at the top dose activity change, negative = growth inhibition, most hits filed as inhibitors; 15% of 420,000 active; AID 686978, 2013; also: nearly all actives have a fitted effect of over 55% in size
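Growth kinetics read by CellTiter-Glo luminescence after ≥48 hr at 37 °C. Cells: DT40 Tdp1-/- stably carrying human TDP1, 400 per well, compound exposure in the absence of CPT (DMSO vehicle).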
TDP1 block: blocks human tyrosyl-DNA phosphodiesterase 1. Q9NUW8. recombinant TDP1, AlphaScreen DNA substrate cleavage. Potency, µM (top dose mostly 130 µM), for inactives: top-dose activity change, negative = inhibition, actives largely listed as inhibitors. 0.28% of 350,000 active; also: nearly all actives have a fitted effect of over 40% in size
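Enzyme-compound mixtures sat 15 min at room temperature, followed by a 5 min reaction with 15 nM final substrate and 10 min with AlphaScreen beads. Recombinant human Tdp1 was used at 1 nM final.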
GCN5L2 inh: blocks human GCN5L2 histone acetyltransferase; GCN5L2 HAT assay, ThioGlo1 CoA-SH fluorescence; 0.21% of 390,000 active; Potency, µM (series often up to 58.9 µM), for inactives: top-dose activity change, negative = inhibition, usual class: inhibitors; Q92830
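qHTS, 1536-well. 20nM enzyme, pH 7.5 HEPES/EDTA/Tween-20 buffer; 15 min compound preinc., RT. Start: 75uM H3(1-25), 70uM AcCoA, 50uM ThioGlo1. Read Ex340/Em540 at t=0 (autofluorescence flag) and t=20 min.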
PLK1 PBD block: inhibitors of human PLK1 polo-box domain binding | Plk1 PBD binding of FITC phosphopeptide, fluorescence polarization | Potency, µM, for inactives: max response, negative = inhibition, usual class: inhibitors | 2.8% of 360,000 active | AID 720504; also: series mostly up to about 57 µM; nearly all actives have a fitted effect of over 65% in size
VDR inh: inhibitors of human vitamin D receptor; VDR-SRC2-3 peptide fluorescence polarization, 2 h; P11473; Potency, µM, for inactives: max response, negative = inhibition, actives largely listed as inhibitors; 0.93% of 400,000 active
Target sequence (P11473 whole entry, looked up): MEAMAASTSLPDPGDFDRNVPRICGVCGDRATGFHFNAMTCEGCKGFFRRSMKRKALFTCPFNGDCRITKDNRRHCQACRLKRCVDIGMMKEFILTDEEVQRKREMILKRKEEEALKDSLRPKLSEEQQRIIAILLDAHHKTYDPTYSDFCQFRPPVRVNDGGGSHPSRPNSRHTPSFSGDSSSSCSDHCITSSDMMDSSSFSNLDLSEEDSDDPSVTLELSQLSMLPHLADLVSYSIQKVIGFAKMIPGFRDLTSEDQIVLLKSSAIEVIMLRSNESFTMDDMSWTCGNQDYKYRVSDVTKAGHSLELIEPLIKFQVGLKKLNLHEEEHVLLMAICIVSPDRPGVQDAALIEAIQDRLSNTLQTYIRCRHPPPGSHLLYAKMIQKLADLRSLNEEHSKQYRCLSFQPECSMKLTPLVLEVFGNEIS
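Fluorescence polarization assay of small-molecule disruption of VDR binding to coregulator peptide SRC2-3. Compounds and controls pin-transferred, then read after 2 h incubation at ambient room temperature.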
DT40 TDP1 CPT: DT40-hTDP1 cell growth loss with CPT; Potency, µM (highest dose often 46.2 µM), for the others: top-dose activity change, negative = growth inhibition, actives largely listed as inhibitors; AID 686979; chicken DT40 Tdp1-/-;hTDP1 cells + 20 nM CPT, ATP luminescence, 48 h; 12% of 420,000 active; also: nearly all actives have a fitted effect of over 55% in size
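Chicken DT40 Tdp1-/- cells complemented with human TDP1, 400 cells/well, exposed to compounds plus 20 nM camptothecin for at least 48 h at 37 C; viability read as ATP content by CellTiter-Glo luminescence.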
Starred values were filed as active, the others as inactive; u = inconclusive; x = no result shown; [ ] = remark or other dose. Calls follow the shape of the dose curve; as a rule, active = well fitted curve in the direction sought with a large enough effect; inconclusive = small, poorly fitted or top-dose-only effect, or another doubt; inactive = no such curve, though single readings can be large; an effect the other way counts as inactive or inconclusive. % is scaled to controls: 0 for no effect and ±100 for the full control effect; potency is read from the fitted curve at half-maximal effect.

SMILES | TDP1 cell noCPT | TDP1 block | GCN5L2 inh | PLK1 PBD block | VDR inh | DT40 TDP1 CPT
Oc1c(CN2CCCCC2)cc(COCc2ccccc2)c2cccnc12 | 4.61µM* | -3.1% | -6.2% | -0.2% | 2.6% | 4.11µM*
O=C(CNc1cccc([N+](=O)[O-])c1)NCCCc1ccccc1 | u | 0.1% | -3.7% | -5.5% | 21.3% | -3.2%
COc1ccc(C(=O)N2CCN(c3ccccc3)CC2)cc1S(=O)(=O)N1CCCC1 | -24.8% | -0.6% | -31.0% | -16.6% | -2.4% | -26.5%
Cc1cc(C(=O)CN2C(=O)C(=O)N(CCC3=CCCCC3)C2=O)c(C)n1C | u | 6.6% | -16.9% | -2.4% | -17.8% | u
CC(C)OCCCNC(=O)c1nn(C)c2c1CSc1ccccc1-2 | 20.6µM* | 8.6% | -10.6% | x | 16.7% | u
Cc1ccc(S(=O)(=O)n2nc(-c3ccccc3)nc2NCc2ccccc2Cl)cc1 | u | 2.1% | 4.3% | x | 0.5% | u
CCOP(=O)(OCC)c1nc(-c2ccc(Cl)cc2Cl)oc1N1CCCCC1 | 18.4µM* | 2.9% | -22.7% | -3.1% | 2.1% | 11.6µM*
Oc1ccc(/C=N/Nc2ncnc3c2ncn3Cc2ccccc2)cc1O | u | 10.7% | -22.8% | -11.8% | -4.1% | u
COc1ccccc1N1CCN(S(=O)(=O)CCNC(=O)c2ccco2)CC1 | -1.2% | x | x | -6.7% | x | 3.5%
O=c1[nH]c(SCC2CCCCO2)nc2ccccc12 (centres undefined) | -16.3% | 8.7% | 1.5% | -5.8% | 14.8% | u
O=C(CNC(c1ccccc1)c1ccccc1)Nc1ccccc1Br | u | x | -9.3% | -14.1% | 7.3% | u
O=C(Nc1cccc2c1CCCC2)c1cc(C2CCCCN2C(=O)OCCF)on1 (centres undefined) | 9.2µM* | x | x | -4.4% | x | 9.2µM*
COc1cc(CNCCc2ccccc2)cc(Br)c1OCC(=O)Nc1ccccc1C | 25.9µM* | 8.2% | -12.2% | -8.6% | 0.2% | u
CCC(C)c1ccccc1OCCCNC1CCCC1 (centres undefined) | 18.4µM* | x | -9.1% | -0.4% | -7.0% | u
CCOc1ccc(/C(O)=C2\C(=O)C(=O)N(c3ccccn3)C2c2ccccc2F)c(C)c1 (centres undefined) | u | x | x | -5.4% | x | u
CN1CCN(c2ccc(Cl)cc2NS(=O)(=O)c2ccccc2Cl)CC1 | u | 8.2% | -0.6% | 26.7µM* | -2.7% | -14.7%
CCCCCCSc1cccc(-c2nc3ccc(Cl)cn3c2NCc2ccccc2)c1 | 23.1µM* | -5.4% | 5.2% | -7.4% | -16.1% | 20.6µM*
Cc1ccc(C2C(C(=O)c3cccs3)=C(O)C(=O)N2c2nnc(C)s2)cc1 (centres undefined) | -24.0% | 3.8% | -4.5% | u | 21.8% | -0.1%
COc1ccc(OC)c(NC(=O)Nc2nnc([C@@H]3O[C@H](CO)[C@@H](O)[C@H]3O)s2)c1 | 1.0% | x | x | -11.6% | x | -8.3%
C#CCCCO/N=C1/C[C@@H](O)[C@@H](O)[C@@H]2[C@@H]3C(=O)N(CCC(=O)OCC)C(=O)[C@H]3CC[C@H]12 | x | 5.8%[21 µM] | x | x | x | x
Cc1cc2c(c(SCC(N)=O)n1)C(=O)OC2 | -0.9% | 0.5% | -2.9% | 29.9µM* | -22.1% | u
O=C(Nc1ccc(Cc2ccncc2)cc1)c1ccc(S(=O)(=O)N2CCOCC2)cc1 | 18.4µM* | 0.5% | u | -7.0% | -4.6% | u
CC(C)NC(=O)N1CC(c2ccccc2)C(c2ccc(Cl)cc2)=N1 (centres undefined) | 18.4µM* | x | -5.7% | 3.4% | 3.7% | 11.6µM*
COc1ccc(-c2cn[nH]c2-c2ccc(OCc3ccc(F)cc3)cc2O)cc1OC | 23.1µM* | x | -18.1% | -14.8% | -2.8% | 20.6µM*
CC1CN(C(=O)CCC(=O)N2CCCCC2)c2cc(Cl)ccc2O1 (centres undefined) | 15.7% | 0.2% | -18.1% | -11.2% | -12.5% | -19.8%
SMILES | TDP1 cell noCPT | TDP1 block | GCN5L2 inh | PLK1 PBD block | VDR inh | DT40 TDP1 CPT
COc1cccc(-c2nn(C)c3sc(C(=O)NCc4cc(OC)ccc4OC)cc23)c1 | u | 4.7% | -13.0% | x | -4.6% | u
O=C(Nc1ncccn1)c1ccc([N+](=O)[O-])o1 | u | 3.8% | 17.2% | -14.5% | -6.5% | u
COc1ccccc1-c1ccc2c(c1)C(C)(Cc1ccc(Cl)cc1)C(=O)N2 (centres undefined) | 0.1% | x | x | 1.7% | x | 2.5%
Cc1ccc(C)c(Cn2c3ccccc3c3cnn(CC(=O)NC(C)c4ccccc4)c(=O)c32)c1 (centres undefined) | 2.31µM* | -2.5% | 5.1% | x | 12.1% | 2.91µM*
CCCn1c(N)c(C(=O)CSc2nc(C)cs2)c(=O)n(C)c1=O | 11.6µM* | 2.0% | 2.8% | -6.2% | 23.0% | u
Cc1ccccc1N=Cc1cc2c(cc1O)OC(N)=C(C#N)C2c1ccccc1 (centres undefined) | u | 2.7% | -13.9% | 21.5% | 19.0% | u
COCCCNC(=O)c1cnn(-c2ccccc2Cl)c1C1CCN(C(=O)OC(C)(C)C)CC1 | -28.6% | 3.2% | -2.6% | x | 22.6% | u
Cc1ccc(OCCOCCN2CCCCC2)c([N+](=O)[O-])c1 | -0.4% | 1.2% | 0.6% | -5.2% | -0.6% | 8.8%
N#CC(Cc1ccccc1OC(F)F)c1nc2ccccc2[nH]1 (centres undefined) | -6.3% | 4.2% | -4.3% | -2.2% | -6.5% | -3.1%
CCCCn1c(CNC(=O)C23CC4CC(CC(C4)C2)C3)nnc1SCC(=O)Nc1ccccc1 | u | 0.0% | -4.9% | x | 6.9% | u
CN1CCN(C(=O)c2cnn(-c3cccc(Cl)c3)c2C2CCN(C(=O)OC(C)(C)C)CC2)CC1 | -21.9% | -7.4% | -16.3% | x | 8.4% | -1.4%
CCCn1c(/C=N/Nc2nc3ccccc3[nH]2)nc2ccccc21 | u | 13.7% | -7.8% | 5.5% | -17.4% | u
CC[C@@]12C(=O)N(c3ccc(C)cc3)C(=O)N1[C@H](c1ccc(Br)cc1)[C@@H]1C(=O)N(C(C)(C)C)C(=O)[C@@H]12 | u | x | -6.8% | 0.1% | 14.0% | 7.31µM*
CC(C)=CCC1=C(O)c2ccccc2C(=O)C1=O | u | 8.1% | 0.0% | x | 25.1µM* | u
COC(=O)CSc1cc(C)nc2ccc(OC)cc12 | -11.5% | 3.8% | -1.8% | u | -13.8% | -3.9%
Cc1ccc(C)c2[nH]c(=O)c(CN(CC3CCCO3)S(=O)(=O)c3ccc4c(c3)OCCO4)cc12 (centres undefined) | 16.4µM* | 3.4% | -1.2% | 2.8% | 1.1% | u
CCn1c(N)c(C(=O)NCc2ccco2)sc1=S | -0.3% | -2.0% | u | 23.8µM* | -28.3% | 3.5%
CC(C)C[C@@H]1CN=C(N)N1C[C@@H]1CCCN1C[C@@H](C(C)C)N1C[C@@H](Cc2ccccc2)N(CCCC2CCCC2)C1=N | u | -0.3% | -0.6% | -10.4% | 26.0% | u
C=NCc1cc2c(OC[C@@H](O)CNC(C)(C)C)cccc2[nH]1 | -0.3% | 4.9% | 4.8% | x | 5.9% | 5.6%
